PfHsp40 yeast: restores yeast growth despite PfHsp40 toxicity; growth rescue, % at 12.5 µM; 340,000 tested, 0.68% active; AID 504582; S. cerevisiae expressing PfHsp40, growth rescue, ATP luminescence; in the data active = growth rescue above about 28%, passing the limit was not always enough;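 note: yeast W303a lacking pdr1 and pdr3 grown in galactose medium; growth measured after three days at 30 °C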
PrP UTR inh: suppresses PrP 5' UTR mRNA reporter expression | cell-based PrP 5' UTR mRNA reporter, plate reader | inhibition, % (test concentration not listed) | 340,000 tested, 0.35% active | AID 488862; in the data active = inhibition above about 52%; note: 0 = median of the neutral control wells
BJeLR viability: kills HRASV12-expressing BJeLR cells | AID 1554 | BJeLR (HRASV12) viability, CellTiter-Glo ATP luminescence, 48 h | inhibition, % (concentration not given with the values) | 300,000 tested, 0.17% active; in the data active = inhibition above about 50%
PrPC TRFRET: reduces human prion protein on the cell surface; P04156; cell surface PrPC, TR-FRET read-out; inhibition, % at 13.8 µM; 370,000 tested, 0.43% active; in the data active = inhibition above about 24%; note: 0% = median of the test wells and 100% = reference compound wells
Y pestis TopoI: blocks Yersinia pestis topoisomerase I activity. 360,000 tested, 0.064% active. Y. pestis Topo-I cleavage product accumulation, plate reader. activity, % at 10 µM; in the data active = activity above about 50%, passing the limit was not always enough
CCHF vOTU inh-1: CCHFV vOTU protease inhibition; Pep-AMC fluorescence; inhibition, % at 11.5 µM; 370,000 tested, 0.55% active; AID 651958; note: 0% = vehicle wells with enzyme and 100% = no enzyme wells
CCHF vOTU inh-2: confirmation of CCHF virus vOTU protease inhibitors. shares compounds with CCHF vOTU inh-1. inhibition, % at 11.5 µM. Recombinant CCHFV vOTU, Pep-AMC fluorescence. AID 686976. 1,900 tested, 17% active
Starred values were filed as active, the others as inactive; / = no result shown. Sampled rows, rich in hits. Any-hit rate of the full collection: about 2%. Cut-off read from the data, not from the text of the source, unless noted: active = inhibition above about 30%; inactive = the rest.

SMILES	PfHsp40 yeast	PrP UTR inh	BJeLR viability	PrPC TRFRET	Y pestis TopoI	CCHF vOTU inh-1	CCHF vOTU inh-2
Cc1cnc(C(=O)OCC(=O)Nc2cc(Cl)cc(Cl)c2)cn1	-1.2	-2.5	-9.1	-2.2	-8.3	1.7	/
COc1ccc(OC)c(S(=O)(=O)N2CCCCC2C(=O)N2CCCN(C)CC2)c1 (stereo not given)	/	/	/	4.3	/	9.5	/
CCc1ccc2c(CN3CCN(S(=O)(=O)c4ccccc4F)CC3)cc(=O)oc2c1	0.5	7.8	/	1.8	0.5	8.7	/
COc1cc(CNC(=O)Nc2nc(C(N)Cc3ccc(C(F)(F)F)cc3)cs2)cc(OC)c1OC (stereo not given)	/	/	/	-3.0	-8.5	30.6*	-19.4
CCn1c2ccccc2c2cc(NC(=O)COC(=O)c3cc(F)ccc3C)ccc21	/	/	/	0.4	/	-1.3	/
Cc1ccc(C)c(SCC(=O)OCC(=O)Nc2ncc(C(F)(F)F)cc2Cl)c1	0.0	-22.0	-0.6	2.6	-3.7	23.4	/
O=C(c1nc2ccccn2c1CNCCCn1cccn1)N1CCCC1	-1.1	-31.6	-1.6	1.0	-3.4	-9.2	/
O=C1C=CC(=O)c2c(O)c(N3CCN(CCO)CC3)c(Cl)c(O)c21	-0.2	-28.1	/	-28.9	-38.5	101.7*	97.8*
Cc1ccc(S(=O)(=O)N/N=C2/CC(c3ccccc3)Oc3ccccc32)cc1[N+](=O)[O-] (stereo not given)	1.2	-42.3	1.2	10.6	-6.4	38.5*	10.2
Cc1cc(C)cc(CSc2ccc(S(=O)(=O)N3CCCC3)cn2)c1	5.9	-9.1	/	3.7	47.5	6.0	/
Nc1ccc(N=Nc2ccc(O)cc2)c(N)n1	2.1	-79.3	/	-47.8	-12.8	38.4*	7.0
CCCOc1nccc2c1n(C)c(=O)n2C	/	/	/	4.5	/	-4.2	/
CCOC(=O)c1cc2c(ccn2C)n1Cc1ccccc1C	-1.2	-19.0	-5.7	-6.6	32.2	30.9*	42.8*
O=C1NCCCC2c3c(cc(Br)c(O)c3Br)OC12N1CCOCC1 (stereo not given)	1.3	-8.3	/	-4.7	6.1	-0.3	/
COc1ccc(N2C(=O)[C@@H]3[C@H](C2=O)[C@H]2c4ccccc4C=CN2[C@@H]3C(C)=O)cc1	-0.7	-3.2	/	3.8	7.4	92.0*	92.0*
OC(c1ccccc1)(c1ccccc1)C1CCN(CCCOc2ccc(OC(F)(F)F)cc2)CC1	/	/	/	1.3	/	30.7*	-0.6
CC(C)(C)CC(C)(C)NC(=O)CSCC(=O)Nc1ccc2ccccc2c1	-0.9	-1.2	-4.2	-3.6	-4.0	30.2*	12.2
C#CCNC(=O)C[C@H]1C[C@@]2(C(=O)OC)C(=C[C@H](C(C)C)O[C@@H]2C2CC2)N(CCCCCCCC)C1=O	/	/	/	-1.1	/	38.8*	13.6
CC(C)(C)c1cc[n+](/C(C(=S)Nc2ccccc2F)=C(/[O-])c2ccc3c(c2)OCCO3)cc1	-1.1	-24.5	-0.3	-0.6	8.1	6.0	/
Cc1ccc(NC(=O)NNS(=O)(=O)c2ccc(Br)cc2)cc1	-0.7	-6.2	-4.2	-2.0	3.5	5.8	/
COC(=O)c1cc2c(c3c4cc(OC)ccc4n(S(=O)(=O)c4cccc(C)c4)c13)C(=O)N(C)C2	/	/	/	3.5	/	4.6	/
O=c1c2cc(Cl)ccc2nc(-c2ccccc2Cl)n1O	11.9	-21.3	-5.1	5.9	1.1	7.0	/
CCSc1nc(=S)cc(C)[nH]1	3.9	-18.8	-0.2	12.6	-7.0	31.3*	-25.3
COC(=O)c1ccccc1NC(=O)NCC1CCN(Cc2ccc(OC)cc2)CC1	/	/	/	-9.4	/	-1.7	/
Cc1cccc(OC[C@@H](O)CN2CCC(C(O)(c3ccccc3)c3ccccc3)CC2)c1	/	/	/	-11.7	/	2.1	/
Cc1ccccc1NC(=O)Cc1nc(COC(=O)c2cc([N+](=O)[O-])ccc2NCCO)cs1	15.1	-21.1	-8.3	-7.9	11.7	30.2*	-2.9
CCCCN1CC(COCc2ccccc2)Oc2cccc(NCc3cc(OC)c(OC)c(OC)c3)c2S1(=O)=O (stereo not given)	/	/	/	0.1	/	3.8	/
CC(=O)N1CCc2cc(S(=O)(=O)NCCC(=O)NCc3ccc(Cl)cc3)ccc21	/	/	/	13.0	/	2.7	/
Cc1nnc(N/N=C/c2ccc(Br)cc2)n1N	0.3	-11.9	-4.5	-5.6	0.0	94.2*	-12.9

Source: PubChem (several laboratories)
